Consider seven molecules from PubChem BioAssay (NCI).

Test systems include SR leukemia; RPMI-8226 leukemia; OVCAR-8 ovarian; OVCAR-5 ovarian; OVCAR-4 ovarian; SK-OV-3 ovarian; IGROV1 ovarian; HS 578T breast; NCI/ADR-RES ovarian; T-47D breast; BT-549 breast; MDA-MB-435 melanoma; SW-620 colon; MCF7 breast; HCT-116 colon; HCC-2998 colon; KM12 colon; OVCAR-3 ovarian.
Experiment in all cases: NCI-60 one-dose screen, 48 h (100 = growth as untreated, 0 = no growth, -100 = all killed)
Details in all cases: 10 µM unless noted

The structures appear in SMILES notation. About 83,000 compounds went through this panel and 20% of them were active in at least one assay; those are over-represented in the sample as a whole.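 Plates (96-well) were seeded with cells, treated with compound at one concentration, and incubated for 48 hours before percent growth was determined.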 Unmarked numbers belong to inactive results. Activity calls are given as the source filed them. How the source made its calls: active means growth percent below 10; inactive means the rest.

For `CCOC(=O)c1c2c(n3c1NCC3)-c1ccccc1C2=O`, the growth is 100% with SR leukemia; 105% in the test on RPMI-8226 leukemia; 99.4% in the test on OVCAR-8 ovarian; 89.4% with OVCAR-5 ovarian; 99.7% in the test with OVCAR-4 ovarian; 104% with SK-OV-3 ovarian. The growth was 67.3% in the test on IGROV1 ovarian; 106% with HS 578T breast; 102% in the test with NCI/ADR-RES ovarian; 97.7% with T-47D breast; 86.9% with BT-549 breast; 90.8% in the test on MDA-MB-435 melanoma. For the same molecule, the growth with SW-620 colon was 91.8%; with MCF7 breast it was 90.6%; with HCT-116 colon, 103%; with HCC-2998 colon it was 91.4%; in the test on KM12 colon it was 103%.
Consider `N#Cc1c(-c2ccccc2)c(C#N)c2c(C#N)c(N)nn2c1N`, for which the growth in the test with SR leukemia was 2.65% (active); in the test with RPMI-8226 leukemia it was 21.2%; with OVCAR-8 ovarian, 61.1%; in the test with OVCAR-5 ovarian, 78%; in the test on OVCAR-4 ovarian it was 57.7%; in the test with SK-OV-3 ovarian, 62.2%. For the same molecule, the growth in the test with OVCAR-3 ovarian is 15.5%; with HS 578T breast it was 27.4%; with NCI/ADR-RES ovarian, 29.9%; with T-47D breast, 19.6%; with BT-549 breast, 47.4%; in the test with MDA-MB-435 melanoma, -39.6% (active). In addition, the growth in the test on SW-620 colon was 25.4%; with MCF7 breast, 15.9%; in the test with HCT-116 colon, 24.2%; in the test on HCC-2998 colon it was 61.4%; with KM12 colon, 24.4%.
Take `COc1cc(-c2nc3ccc(C)cc3[nH]2)ccc1OCC(=O)N=Nc1c(O)[nH]c2ccc(Cl)cc12`: the growth with SR leukemia was -32.8% (active); with RPMI-8226 leukemia, -36.6% (active); in the test on OVCAR-8 ovarian, -34.7% (active); in the test on OVCAR-5 ovarian, 11.1%; in the test with OVCAR-4 ovarian it was -8% (active); in the test with SK-OV-3 ovarian, 32%. The growth was 4.74% (active) with IGROV1 ovarian; -22.3% (active) in the test on HS 578T breast; 83.4% in the test with NCI/ADR-RES ovarian; -43.2% (active) in the test with T-47D breast; 68.5% in the test on BT-549 breast; -2.5% (active) with MDA-MB-435 melanoma. Moreover, the growth in the test with SW-620 colon was -58.9% (active); with MCF7 breast it was -64.9% (active); with HCT-116 colon, -34.9% (active); with HCC-2998 colon it was -32.5% (active); with KM12 colon, -40.1% (active).
For the molecule `O=C(Nc1ccccc1O)c1ccccc1Nc1ccnc(C(F)(F)F)c1`, the growth with SR leukemia was 76%; in the test on RPMI-8226 leukemia it was 56.5%; in the test on OVCAR-8 ovarian it was 100%; with OVCAR-5 ovarian, 99.9%; in the test on OVCAR-4 ovarian, 95.8%; with SK-OV-3 ovarian it was 100%. The growth was 79.5% in the test with IGROV1 ovarian; 96.4% in the test on HS 578T breast; 90.7% in the test with NCI/ADR-RES ovarian; 88.4% in the test with T-47D breast; 112% in the test on BT-549 breast; 115% in the test with MDA-MB-435 melanoma. Besides, the growth with SW-620 colon was 102%; in the test on MCF7 breast it was 83.4%; with HCT-116 colon, 84.2%; in the test on HCC-2998 colon, 107%; in the test with KM12 colon it was 102%.
As to `O=C(CSc1nnc2sc(Nc3cccc(Cl)c3)nn12)c1ccc(F)cc1`, the growth in the test on SR leukemia was 90.9%; in the test with RPMI-8226 leukemia it was 94.9%; in the test on OVCAR-8 ovarian it was 102%; with OVCAR-5 ovarian it was 95.1%; in the test with OVCAR-4 ovarian, 101%; with SK-OV-3 ovarian, 82.1%. For the same molecule, the growth was 106% in the test with OVCAR-3 ovarian; 97.4% with HS 578T breast; 96.4% in the test on NCI/ADR-RES ovarian; 76.4% in the test on T-47D breast; 97.8% with BT-549 breast; 100% in the test on MDA-MB-435 melanoma. Moreover, the growth in the test with SW-620 colon is 99%; in the test with MCF7 breast, 90.4%; in the test on HCT-116 colon, 85.8%; in the test on HCC-2998 colon, 103%; in the test with KM12 colon it was 95.8%.
`O=C(/C=C\c1ccco1)/C=C/c1ccco1`: the growth with SR leukemia was 103%; with RPMI-8226 leukemia it was 99.1%; in the test with OVCAR-8 ovarian it was 99.8%; with OVCAR-5 ovarian, 95.1%; with OVCAR-4 ovarian, 105%; with SK-OV-3 ovarian, 104%. The growth in the test with OVCAR-3 ovarian is 134%; in the test with HS 578T breast it was 105%; in the test on NCI/ADR-RES ovarian, 105%; in the test on T-47D breast, 112%; in the test with BT-549 breast, 101%; in the test on MDA-MB-435 melanoma it was 98.3%. Besides, the growth in the test with SW-620 colon was 103%; with MCF7 breast it was 101%; in the test on HCT-116 colon, 105%; in the test on HCC-2998 colon, 101%; in the test with KM12 colon, 106%.
Turning to `CCOC(=O)Cn1c(=O)c2c3ccccc3n(C)c2n2nnc(-c3ccccc3)c12`, the growth in the test with SR leukemia is -50.7% (active); in the test on RPMI-8226 leukemia it was 65%; in the test with OVCAR-8 ovarian, 113%; in the test with OVCAR-5 ovarian, 74.3%; with OVCAR-4 ovarian, 102%; in the test on SK-OV-3 ovarian, 117%. The growth was 58.6% in the test with IGROV1 ovarian; 82.1% with HS 578T breast; 85.7% in the test on NCI/ADR-RES ovarian; 95.1% in the test with T-47D breast; 104% in the test on BT-549 breast; 99.1% in the test with MDA-MB-435 melanoma. For the same molecule, the growth is 95.7% with SW-620 colon; 81.8% with MCF7 breast; 65% in the test with HCT-116 colon; 67.8% in the test on HCC-2998 colon; 99.7% with KM12 colon.
